From PubChem
Sa RN4220 lethal – growth inhibition of S. aureus RN4220, primary screen, OD600; 16 h; inhibition, % (no concentration beside the values); 330,000 tested, 0.33% active; in the data active = inhibition above about 85%;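 also: plate controls were untreated cells for no effect and reference antibiotic for full effect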
PrPC TRFRET – inhibitors of human cell surface prion protein PrPC, primary screen, cell-based, TR-FRET. Major prion protein (Homo sapiens), P04156. TR-FRET read-out. inhibition, % at 13.8 µM. 370,000 tested, 0.43% active; in the data active = inhibition above about 24%; also: 0% = median of the test wells and 100% = reference compound wells
PfHsp40 yeast – rescue of yeast from PfHsp40 toxicity, primary screen, S. cerevisiae, ATP luminescence. S. cerevisiae expressing PfHsp40, growth rescue. growth rescue, % at 12.5 µM. 340,000 tested, 0.68% active. AID 504582, 2011; in the data active = growth rescue above about 28%, passing the limit was not always enough;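 also: yeast W303a lacking pdr1 and pdr3 grown in galactose medium; growth measured after three days at 30 °C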
Sa ugtP lethal – growth inhibition of ugtP-null S. aureus, primary screen, RN4220 ugtP deletion, OD600; 16 h; growth inhibition, % (test concentration not listed); 330,000 tested, 0.54% active; in the data active = growth inhibition above about 68%;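 also: plate controls were untreated wells for no effect and antibiotic for full effect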
VHR inh abs – VHR1 phosphatase inhibitors, primary screen, biochemical, absorbance, uHTS; 290,000 tested, 0.52% active; inhibition, % at 13.3 µM; recombinant VHR phosphatase, pNPP absorbance; Dual specificity protein phosphatase 3 (Homo sapiens), P51452; in the data active = inhibition above about 50%
Target sequence (P51452 whole entry, looked up): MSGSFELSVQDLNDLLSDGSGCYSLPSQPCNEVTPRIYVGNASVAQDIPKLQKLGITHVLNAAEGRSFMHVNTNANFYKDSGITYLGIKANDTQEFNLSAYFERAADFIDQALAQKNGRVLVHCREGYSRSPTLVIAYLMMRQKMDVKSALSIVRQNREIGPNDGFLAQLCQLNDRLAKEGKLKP
An asterisk follows results filed as active; ? = inconclusive; . = no result shown. A selection: hits, their analogues and other compounds. The true share with any hit is near 1.8%.

SMILES | Sa RN4220 lethal | PrPC TRFRET | PfHsp40 yeast | Sa ugtP lethal | VHR inh abs
Cc1cc(C)c2[nH]c(O)c(N=Nc3ccc(C(=O)O)cc3)c2c1 | 90* | -3 | -2 | 85* | 22
Cc1ccc(-c2cc(C(=O)NCc3cnn(C)c3C)c3cc(Br)ccc3n2)cc1 | -3 | 15 | 7 | 3 | 24
Cc1cc(O)c(C(C)C)cc1NC(=O)Nc1ccc([N+](=O)[O-])cc1 | -2 | 3 | 1 | 2 | .
COC(=O)c1cccc(-n2sc3ccccc3c2=O)c1 | . | 0 | 119* | . | .
O=C1c2ccccc2NC(c2ccc(-c3ccc(Br)cc3)o2)N1O (stereo not given) | 10 | 2 | 0 | -26 | -11
Cc1ccccc1NC(=O)CN1C(=O)NC(C)(c2ccc3c(c2)OCO3)C1=O (stereo not given) | -9 | -2 | 35* | 0 | 9
O=C(Nc1cccc(NC(=O)c2c(F)cccc2F)n1)c1c(F)cccc1F | 5 | 2 | 11 | 4 | 34
C=C(C)C1CC=C(C)/C(=N/NC(=O)CCC(=O)Nc2ccccc2Cl)C1 (stereo not given) | . | 6 | -3 | . | 55*
CCOC1OC(C(=O)NC2CC2)=CC(C2CCCCC2)C1CCCO (stereo not given) | 0 | . | . | -14 | .
ON=Cc1cc(Br)ccc1OCc1cccc(F)c1 | 2 | . | . | 82* | .
FC(F)(F)c1cnc(NNC(=S)Nc2ccc(Cl)cc2)c(Cl)c1 | 92* | 10 | 1 | 70 | -3
O=C(COc1ccccc1C(=O)NN=Cc1ccc(O)c(O)c1)NN=Cc1ccc(O)c(O)c1 | 26 | . | . | 2 | .
O=C(C1CC1)N(Cc1ccco1)c1nc(-c2ccccc2)cs1 | -5 | -9 | -2 | 96* | -26
CC1(C)S[C@@H]2[C@H](NC(=O)C(NC(=O)N3CCNC3=O)c3ccccc3)C(=O)N2[C@H]1C(=O)O (stereo not given in full) | 100* | 0 | 0 | 100* | -1
C(=N\N1CCOCC1)/c1ccsc1 | . | 2 | 94* | . | 57*
O=S(=O)(Nc1ccc(-n2cccc2)cc1)c1ccc(Cl)c(Cl)c1 | -12 | -1 | 66* | -30 | 6
CC(=NNC(=O)CN(c1ccccc1)S(=O)(=O)c1ccccc1)c1ccccc1O | 3 | . | . | -1 | .
COc1ccc2c(c1)c(=O)oc1c(C)c(OCc3ccc(C(=O)O)cc3)ccc12 | . | . | 1 | . | 52*
O=C(COC(=O)c1ccc([N+](=O)[O-])o1)Nc1ccc2c(c1)OCO2 | 6 | -22 | 67* | 5 | .
O=c1[nH]c(=O)n(C2OC(CO)C(O)C(O)C2O)cc1F (stereo not given) | . | 3 | . | . | .
NCCCCc1ccc2ccc3cccc4ccc1c2c34 | 101* | -5 | 2 | 100* | .
Cc1nc2nc(SCC(=O)NCCCN3CCCCCC3)nn2c(C)c1Cc1ccccc1 | 0 | -12 | ? | 9 | 17
CCC1OC(=O)C(C)C(OC2C[C@@](C)(OC)C(O)C(C)O2)C(C)C(O[C@@H]2OC(C)CC(N(C)C)C2O)[C@](C)(O)CC(C)C(=NOCOCCOC)C(C)C(O)[C@]1(C)O (stereo not given in full) | . | 2 | 0 | . | .
COc1ccc(C=Cc2nc(C)c(-c3ccccc3)c(=O)[nH]2)cc1OC | 0 | . | . | 2 | .
O=C(NC(=S)Nc1ccc(N2CCOCC2)cc1)c1cccc(Cl)c1 | 5 | 7 | 4 | 93* | 2
SMILES | Sa RN4220 lethal | PrPC TRFRET | PfHsp40 yeast | Sa ugtP lethal | VHR inh abs
Cc1ccc(S(=O)(=O)NC23CC4CC(CC(C4)C2)C3)cc1 | . | 6 | 107* | . | .
CCc1sc(N(C(=O)Cc2ccccc2)c2ccccc2F)nc1-c1ccc(C)cc1 | -11 | -6 | 0 | 85* | 28
CC1CCN(CC(O)CN2c3ccccc3Sc3ccccc32)CC1 (stereo not given) | -4 | . | 0 | 1 | 58*
CCCCCn1c(=O)c(C(=O)Nc2cnccn2)c(O)c2ccccc21 | 74 | 6 | 19 | 99* | 31
Nc1nc(CN2CCN(Cc3ccccc3)CC2)nc(N2CCCc3ccccc32)n1 | 0 | 0 | 1 | 9 | 54*
O=c1c(-c2c(O)cc(O)c3c2OC(c2ccc(O)cc2)CC3)c(-c2ccc(O)cc2)oc2cc(O)cc(O)c12 (stereo not given) | -1 | . | . | 19 | .
COC(=O)c1cc(COc2ccc3oc(C)c(C(=O)OC(C)C)c3c2)c(C)o1 | 2 | -1 | 1 | 96* | 2
Cc1ccc(OCC(O)CN2C(=O)NC(C)(C)C2=O)cc1 (stereo not given) | 1 | 0 | 53* | 3 | 26
CC1Oc2cc3oc4c(O)c(O)ccc4c(=O)c3c(O)c2C1(C)C (stereo not given) | -2 | . | 335* | 2 | .
C(=Nn1cnnc1)c1ccc(N2CCOCC2)cc1 | 1 | . | . | 1 | .
CCOc1ccc(-n2c(O)c(/C=N/NC(=O)C3COc4ccccc4O3)c3ccccc3c2=O)cc1 (stereo not given) | . | 3 | 303* | . | -18
Cc1ccc(O)c(CNc2nc3ccccc3n2C(C)C)c1 | -1 | 4 | 0 | 8 | 6
COc1ccc(-c2oc3ccccc3c2C#Cc2cncn2C)cc1 | . | -1 | 336* | . | .
O=S1(=O)CCOCC(c2ccccc2)N1Cc1ccccc1F (stereo not given) | -1 | . | . | -6 | .
Cn1c(=O)[nH]c(=O)c2c1nc(Br)n2CC=NNC(=O)c1ccccc1 | 0 | . | . | -1 | .
COC(=O)CSc1cnc2ccccc2n1 | 7 | -2 | 0 | 4 | 0
C[n+]1c(-c2ccccc2)cc2c(=Cc3ccccc3)c3ccccc3n21 | . | -41 | 170* | . | .
c1ccc(-c2nc(-c3ccncc3)no2)cc1 | 5 | -1 | -1 | 6 | -10
CCOC(=O)C(C)/C(C)=N/NC(=O)c1cc2ccccc2cc1O (stereo not given) | . | -4 | 156* | . | -4
O=C(CN1/C(=C(/O)c2ccccc2)C(=O)c2ccccc2S1(=O)=O)c1ccccc1 | 21 | -7 | 80* | -8 | 19
COC(C(=O)N/N=C(\C)c1ccc(C)cc1)c1ccccc1 (stereo not given) | . | -5 | 0 | . | 52*
O=S1(=O)CCOCC(CC2CCCCC2)N1Cc1ccccc1 (stereo not given) | 6 | . | . | 9 | .
O=C1C2C3C=CC(C3)C2C(=O)N1n1cnnc1 (stereo not given) | -2 | . | . | -8 | .
CCOC(=O)C1C2COc3ccc(Br)cc3C2N2C(=O)CN(Cc3ccco3)C(=O)[C@@]12C (stereo not given in full) | 4 | . | . | -17 | .
Cc1cc(NN=Cc2c(O)ccc3ccccc23)nc(-c2ccccc2O)n1 | 99* | . | . | 98* | .
O=C(O)c1ccc(NN=C2CCCc3ccccc32)cc1 | 1 | . | . | -1 | .
C[C@@]12C(=O)N(CC3CCCO3)CC(=O)N1C1c3cc(Cl)ccc3OCC1C2c1ccccc1 (stereo not given in full) | 11 | . | . | 15 | .
